# Test results: ChEMBL document CHEMBL3988442, “University of Dundee, Small-Polar-MMV Screening Library” (2021)
# For some of these results: Results with a measured potency or affinity are listed apart.
# Experiments:
# Set-up in all cases: scale not given: direction of the effect not stated beside the values
# [1] = target: Protein translocase subunit SecA (Escherichia coli (strain K12)) (UniProt P10408); experiment: Assay to Identify E. coli SecA ATPase Inhibitors; assay type: functional; conditions: 30 µM
# Protein translocase subunit SecA (Escherichia coli (strain K12)), sequence (P10408 whole entry): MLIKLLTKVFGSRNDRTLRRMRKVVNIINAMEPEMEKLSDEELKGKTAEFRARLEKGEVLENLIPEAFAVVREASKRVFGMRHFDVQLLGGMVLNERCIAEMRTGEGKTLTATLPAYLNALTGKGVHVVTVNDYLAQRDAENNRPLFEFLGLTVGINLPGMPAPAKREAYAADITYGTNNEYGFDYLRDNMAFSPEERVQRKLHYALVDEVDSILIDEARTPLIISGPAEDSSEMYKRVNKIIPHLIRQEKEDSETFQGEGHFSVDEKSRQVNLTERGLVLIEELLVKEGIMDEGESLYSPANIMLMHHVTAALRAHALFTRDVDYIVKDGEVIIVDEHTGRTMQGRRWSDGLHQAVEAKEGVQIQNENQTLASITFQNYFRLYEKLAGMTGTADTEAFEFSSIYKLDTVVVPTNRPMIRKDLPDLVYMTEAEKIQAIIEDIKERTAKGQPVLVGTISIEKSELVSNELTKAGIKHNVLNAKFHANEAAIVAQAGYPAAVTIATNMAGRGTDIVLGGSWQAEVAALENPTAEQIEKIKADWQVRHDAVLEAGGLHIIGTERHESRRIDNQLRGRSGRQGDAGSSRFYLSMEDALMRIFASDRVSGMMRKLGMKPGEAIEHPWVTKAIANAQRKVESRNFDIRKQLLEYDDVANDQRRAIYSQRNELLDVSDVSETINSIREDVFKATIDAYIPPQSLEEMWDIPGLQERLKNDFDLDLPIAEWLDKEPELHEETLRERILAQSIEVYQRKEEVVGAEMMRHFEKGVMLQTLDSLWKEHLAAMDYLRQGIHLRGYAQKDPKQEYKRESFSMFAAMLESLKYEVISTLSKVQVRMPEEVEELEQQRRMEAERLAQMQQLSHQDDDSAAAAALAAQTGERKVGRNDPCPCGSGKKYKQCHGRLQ
# [2] = target: T1, Ubiquitin-activating enzyme e1, putative (Leishmania donovani (strain BPK282A1)) (UniProt E9BSI1); experiment: Leishmania donovani Ubiquitin Activating Enzyme (LdE1); assay type: functional; conditions: 30 µM
# T1 sequence (whole entry): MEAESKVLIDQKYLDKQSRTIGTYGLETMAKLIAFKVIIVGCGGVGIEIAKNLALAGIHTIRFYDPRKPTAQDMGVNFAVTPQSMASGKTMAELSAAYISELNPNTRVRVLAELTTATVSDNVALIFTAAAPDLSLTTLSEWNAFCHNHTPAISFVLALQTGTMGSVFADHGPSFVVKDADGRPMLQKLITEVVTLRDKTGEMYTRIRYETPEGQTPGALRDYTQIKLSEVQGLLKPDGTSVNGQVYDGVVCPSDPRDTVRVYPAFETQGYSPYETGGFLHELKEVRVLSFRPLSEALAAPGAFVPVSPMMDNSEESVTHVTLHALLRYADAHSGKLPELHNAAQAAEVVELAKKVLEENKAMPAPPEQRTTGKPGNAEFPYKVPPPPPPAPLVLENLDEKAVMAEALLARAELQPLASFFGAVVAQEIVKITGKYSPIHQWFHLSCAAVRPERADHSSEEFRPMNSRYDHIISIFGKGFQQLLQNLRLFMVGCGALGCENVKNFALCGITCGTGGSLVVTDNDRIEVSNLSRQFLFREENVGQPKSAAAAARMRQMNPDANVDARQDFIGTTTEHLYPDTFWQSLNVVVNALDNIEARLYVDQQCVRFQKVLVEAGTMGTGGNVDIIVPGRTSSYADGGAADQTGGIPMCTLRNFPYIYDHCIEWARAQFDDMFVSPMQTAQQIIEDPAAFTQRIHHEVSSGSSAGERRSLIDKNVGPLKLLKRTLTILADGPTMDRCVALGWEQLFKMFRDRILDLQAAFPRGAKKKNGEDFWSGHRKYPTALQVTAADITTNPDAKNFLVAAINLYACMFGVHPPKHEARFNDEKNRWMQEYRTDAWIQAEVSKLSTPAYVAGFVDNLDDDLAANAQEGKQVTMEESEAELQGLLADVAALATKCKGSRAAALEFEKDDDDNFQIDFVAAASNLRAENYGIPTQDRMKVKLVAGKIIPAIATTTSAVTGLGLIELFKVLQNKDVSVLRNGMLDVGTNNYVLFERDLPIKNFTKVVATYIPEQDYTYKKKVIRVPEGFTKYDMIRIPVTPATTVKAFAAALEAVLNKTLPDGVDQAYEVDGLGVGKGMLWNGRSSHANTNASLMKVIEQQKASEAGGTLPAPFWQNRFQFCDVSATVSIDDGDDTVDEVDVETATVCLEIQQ
# [3] = target: Sialic acid-binding Ig-like lectin 9 (Homo sapiens) (UniProt Q9Y336); experiment: Hs-Siglec9 ALPHAscreen SOP 20170721; conditions: 10 µM
# Sialic acid-binding Ig-like lectin 9 (Homo sapiens), sequence (Q9Y336 whole entry): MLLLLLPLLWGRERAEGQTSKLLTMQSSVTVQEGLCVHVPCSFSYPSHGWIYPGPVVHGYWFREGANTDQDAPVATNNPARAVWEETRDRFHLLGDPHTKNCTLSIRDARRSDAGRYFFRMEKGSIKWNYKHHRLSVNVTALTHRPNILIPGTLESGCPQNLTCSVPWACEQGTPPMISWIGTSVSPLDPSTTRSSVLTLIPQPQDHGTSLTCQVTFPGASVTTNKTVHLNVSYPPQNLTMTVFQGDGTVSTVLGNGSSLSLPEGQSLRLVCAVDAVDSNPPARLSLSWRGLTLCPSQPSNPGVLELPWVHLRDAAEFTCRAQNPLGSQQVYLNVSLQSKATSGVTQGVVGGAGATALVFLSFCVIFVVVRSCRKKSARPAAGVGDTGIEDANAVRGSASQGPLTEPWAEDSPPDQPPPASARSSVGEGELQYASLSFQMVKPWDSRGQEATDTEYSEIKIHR
# [4] = test system: Trypanosoma cruzi; experiment: Trypanosoma cruzi phosphomannomutase and mannose-1-phosphate guanylyltransferase assay; assay type: functional; conditions: 10 µM
# [5] = target: T2, Arginase-2, mitochondrial (Homo sapiens) (UniProt P78540); experiment: in vitro enzyme assay to detect the production of urea directly proportional to the activity of Arginase II; assay type: functional; conditions: 33.3 µM; further: in the data most compounds retested in dose-response had high values
# T2 sequence (whole entry): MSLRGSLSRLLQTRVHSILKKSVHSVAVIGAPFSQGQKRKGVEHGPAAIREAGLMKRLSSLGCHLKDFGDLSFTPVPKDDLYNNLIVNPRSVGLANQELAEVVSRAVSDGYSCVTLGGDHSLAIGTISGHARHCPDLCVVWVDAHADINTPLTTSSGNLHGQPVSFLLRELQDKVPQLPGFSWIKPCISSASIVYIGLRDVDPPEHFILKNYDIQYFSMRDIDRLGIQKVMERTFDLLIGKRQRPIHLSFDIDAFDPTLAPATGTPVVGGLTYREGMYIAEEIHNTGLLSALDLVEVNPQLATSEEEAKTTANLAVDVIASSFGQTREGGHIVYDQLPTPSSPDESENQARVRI
# [6] = target: T3, Proteasome subunit beta (Trypanosoma cruzi) (UniProt O96673); experiment: Trypanosoma cruzi proteasome chymotrypsin-like activity (TcProtChymo) assay.; further: in the data most compounds retested in dose-response had high values; assay type: functional; conditions: 9.37 µM
# T3 sequence (whole entry): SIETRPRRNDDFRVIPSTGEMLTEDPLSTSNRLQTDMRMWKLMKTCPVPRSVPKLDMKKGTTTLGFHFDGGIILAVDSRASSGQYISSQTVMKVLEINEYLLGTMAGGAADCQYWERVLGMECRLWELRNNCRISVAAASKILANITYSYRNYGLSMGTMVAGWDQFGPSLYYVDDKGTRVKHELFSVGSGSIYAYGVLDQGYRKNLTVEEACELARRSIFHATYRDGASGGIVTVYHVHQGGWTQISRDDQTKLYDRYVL
# [7] = species: Homo sapiens; experiment: To identify inhibition of the IFN signalling (Jak-Stat) pathway via expression of an eGFP reporter gene under the control of an IFN-stimulated response element (ISRE) containing MxA promoter.; assay type: functional; conditions: 30 µM
# [8] = target: T4, Tyrosyl-tRNA synthetase, putative (Trypanosoma cruzi (strain CL Brener)) (UniProt Q4DSP6); experiment: Trypanosoma cruzi tyrosyl tRNA synthetase (TcYRS) _High Tyrosine SOP; assay type: functional; conditions: 30 µM; further: in the data most compounds retested in dose-response had high values
# T4 sequence (whole entry): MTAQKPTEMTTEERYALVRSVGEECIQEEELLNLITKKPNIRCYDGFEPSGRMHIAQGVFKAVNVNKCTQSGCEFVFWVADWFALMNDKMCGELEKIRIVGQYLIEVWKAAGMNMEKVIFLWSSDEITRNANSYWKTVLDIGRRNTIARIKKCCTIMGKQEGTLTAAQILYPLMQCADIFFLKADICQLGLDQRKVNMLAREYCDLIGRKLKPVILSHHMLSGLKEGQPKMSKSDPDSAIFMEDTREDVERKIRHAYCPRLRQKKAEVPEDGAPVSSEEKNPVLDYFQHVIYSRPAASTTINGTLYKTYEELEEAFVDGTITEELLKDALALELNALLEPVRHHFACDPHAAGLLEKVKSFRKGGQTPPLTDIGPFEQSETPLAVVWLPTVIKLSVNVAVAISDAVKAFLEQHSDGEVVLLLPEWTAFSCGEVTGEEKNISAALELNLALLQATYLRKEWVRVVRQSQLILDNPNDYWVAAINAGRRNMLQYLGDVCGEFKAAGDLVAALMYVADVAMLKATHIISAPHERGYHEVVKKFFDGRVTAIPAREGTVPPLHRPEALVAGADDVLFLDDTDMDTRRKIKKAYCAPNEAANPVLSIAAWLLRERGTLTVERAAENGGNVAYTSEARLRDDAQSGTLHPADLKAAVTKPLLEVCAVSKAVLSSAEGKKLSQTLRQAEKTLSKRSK
# [9] = target: T4, Tyrosyl-tRNA synthetase, putative (Trypanosoma cruzi (strain CL Brener)); experiment: Trypanosoma cruzi tyrosyl tRNA synthetase (TcYRS) SOP; assay type: functional; conditions: 30 µM
# [10] = target: Chromo domain-containing protein 1 (Saccharomyces cerevisiae (strain ATCC 204508 / S288c) (Baker's yeast)) (UniProt P32657); experiment: ScCHD-1 Enzyme Inhibition Assay; assay type: functional; conditions: 30 µM; further: in the data most compounds retested in dose-response had high values
# Chromo domain-containing protein 1 (Saccharomyces cerevisiae (strain ATCC 204508 / S288c) (Baker's yeast)), sequence (P32657 whole entry, the tested form may be a part): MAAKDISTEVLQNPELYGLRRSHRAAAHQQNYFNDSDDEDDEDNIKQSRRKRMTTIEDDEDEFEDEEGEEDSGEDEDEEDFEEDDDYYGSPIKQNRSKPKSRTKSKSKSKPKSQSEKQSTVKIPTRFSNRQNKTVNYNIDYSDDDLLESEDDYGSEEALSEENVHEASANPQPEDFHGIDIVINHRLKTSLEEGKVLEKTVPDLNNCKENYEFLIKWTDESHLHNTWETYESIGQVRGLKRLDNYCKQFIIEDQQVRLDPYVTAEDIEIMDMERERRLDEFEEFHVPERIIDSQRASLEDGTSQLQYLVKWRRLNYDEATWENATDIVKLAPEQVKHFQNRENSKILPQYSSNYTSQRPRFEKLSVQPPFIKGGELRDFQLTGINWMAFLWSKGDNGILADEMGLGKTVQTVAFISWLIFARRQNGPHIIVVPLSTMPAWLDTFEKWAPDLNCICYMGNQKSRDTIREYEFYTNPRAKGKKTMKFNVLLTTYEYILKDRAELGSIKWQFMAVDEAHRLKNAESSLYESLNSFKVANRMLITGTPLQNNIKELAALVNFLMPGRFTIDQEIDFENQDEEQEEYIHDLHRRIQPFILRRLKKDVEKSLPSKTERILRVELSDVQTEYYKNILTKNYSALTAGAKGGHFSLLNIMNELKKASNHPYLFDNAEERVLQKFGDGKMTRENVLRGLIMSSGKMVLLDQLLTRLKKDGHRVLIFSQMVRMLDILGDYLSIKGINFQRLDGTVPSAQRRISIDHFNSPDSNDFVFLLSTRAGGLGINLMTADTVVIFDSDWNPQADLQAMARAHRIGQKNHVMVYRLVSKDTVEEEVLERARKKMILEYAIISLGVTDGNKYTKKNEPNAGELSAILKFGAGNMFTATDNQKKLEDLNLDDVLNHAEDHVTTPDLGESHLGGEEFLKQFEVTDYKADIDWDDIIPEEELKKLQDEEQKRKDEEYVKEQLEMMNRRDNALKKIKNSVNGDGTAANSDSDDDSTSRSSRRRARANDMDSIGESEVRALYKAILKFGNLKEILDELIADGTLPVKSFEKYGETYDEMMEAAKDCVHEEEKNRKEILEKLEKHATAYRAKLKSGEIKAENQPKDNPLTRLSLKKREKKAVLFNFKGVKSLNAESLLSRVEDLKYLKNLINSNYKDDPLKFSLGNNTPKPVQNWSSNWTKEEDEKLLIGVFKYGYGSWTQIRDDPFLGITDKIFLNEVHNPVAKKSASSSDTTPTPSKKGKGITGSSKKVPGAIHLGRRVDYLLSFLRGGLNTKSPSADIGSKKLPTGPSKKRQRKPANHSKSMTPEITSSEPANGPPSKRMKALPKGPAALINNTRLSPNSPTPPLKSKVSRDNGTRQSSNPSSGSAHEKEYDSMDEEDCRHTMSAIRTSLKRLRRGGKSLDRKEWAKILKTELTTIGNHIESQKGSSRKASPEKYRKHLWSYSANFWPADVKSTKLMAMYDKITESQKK
Structure (SMILES),Percent Effect [1] [%],Percent Effect [2] [%],Percent Effect [3] [%],Percent Effect [4] [%],Percent Effect [5] [%],Percent Effect [6] [%],Percent Effect [7] [%],Percent Effect [8] [%],Percent Effect [9] [%],Percent Effect [10] [%]
CCc1nc(CN(C)C2CCN(CCNS(=O)(=O)CC)C2)no1 (stereo not given),1.97,5.33,-3.88,-6.83,-2.22,18.1,14.6,-1.58,-2.56,-8.45
Cc1nc(C(=O)N2CCC(Cc3cnc4[nH]ccc4c3)C2)co1 (stereo not given),-3.17,6.67,-5.86,-1.97,-4.87,10.5,26.2,-2.12,-2.5,-18.2
COc1ccccc1CCN(C)C(=O)NC(C)c1nncn1C (stereo not given),-6.85,10.7,12.9,-1.21,0,16.2,-2.26,2.63,5.13,-8.54
O=C(C1CC1)N1CC[C@H](O)[C@@H]1Cc1ccccc1,-7.5,3.9,-3.5,-0.75,1.37,1.8,-8.68,2.9,2.5,-12.8
N#Cc1cccc(S(=O)(=O)NC(=O)COc2ccc3c(c2)CCC3)c1,-4.11,12.8,-9.11,6.48,-0.82,17,0.752,0.478,20.5,-4.5
Cc1nc(CNCC2CN(C)CCO2)cs1 (stereo not given),-4.87,18.2,4.98,3.73,-3.89,1.05,-7.33,1.96,21.2,-11.4
CCOCC1CC2(CCN(C(=O)c3ccccn3)CC2)CO1 (stereo not given),-5.71,-1.3,4.48,-0.876,-3.64,9.44,-3.04,1.58,2.56,-2.76
Cn1ccc(C(=O)NCc2cccc(N3CCCCC3=O)c2)cc1=O,2.38,13,8.44,-0.373,-2.66,27.5,14.9,9.8,21.2,-9.09
CC(C)c1cc(N2CCC(N)CC2)n2nccc2n1,-7.82,5.41,8.57,11,-3.15,20.6,11.5,3.72,17.1,-1.59
Cc1occc1C(=O)N1CC[C@@H](N2CCOCC2)[C@@H]1Cc1ccccc1,-6.37,11.7,1.96,0.876,-2.83,7.33,0.411,8.95,15.4,-4.72
CCn1cc(CN2CCCC(c3[nH]ncc3S(C)(=O)=O)C2)cn1 (stereo not given),-3.37,14.7,8.19,2.56,-0.885,7.55,-4.1,4.23,15,-23.9
CCCc1cc(CNC(=O)C2CCOc3ccccc3C2)on1 (stereo not given),-1.27,10.8,3.17,2.62,15.7,10.8,29.7,5.85,14.6,-2.75
Cc1nn(C)c(N(C)C)c1CNCCNS(C)(=O)=O,-1.65,10.3,-0.784,5.54,5.74,9.3,-6.32,7.18,20.5,-2.87
Cn1cc(CN2CCC3(CC2)CC(c2ccncc2)C(=O)N3)cn1 (stereo not given),-3,6.49,-3.92,-5.36,2.02,16.7,-2.28,3.68,10.3,-1.42
Cc1n[nH]c(=O)c2c(NC(=O)CN3CCOC(C)C3)oc(C)c12 (stereo not given),1.61,17.9,-15.7,1.78,4.92,16.6,25.5,3.35,18.1,-6.38
Cn1cccc1-c1cc(C(=O)N2CCCC2c2cccnc2)[nH]n1 (stereo not given),-6.61,18.9,15.5,5.72,5.94,16.6,5.26,4.79,17.1,-2.92
CN(C)c1cc(C(=O)N2CCCN(Cc3cscn3)CC2)ccn1,-2,7.79,1.09,2.05,6.76,-4.39,1.34,6.86,16.5,-5.32
Cc1ccc(Oc2ccc(NC(=O)NCC3CCOC3)cn2)cc1C (stereo not given),-2.89,10.3,-3.96,7.98,6.97,8.79,-3.33,4.31,20.5,-8.82
CC(C)CNc1nc(C(=O)/N=c2\[nH]nc(C(C)(C)C)s2)cs1,2.26,8.11,-0.928,-8.83,1.75,12.3,19.4,5.85,17.1,1.47
O=C(O)c1csc(S(=O)(=O)Nc2cccc(OC(F)F)c2)c1,-5.06,-7.69,-2.43,-1.03,5.74,8.11,2.87,-5.26,1.21,-6.19
CC(C)CN(Cc1nc2c(cnn2C)c(=O)[nH]1)C(C)C,-1.52,10.3,-1.47,5.92,7.38,-3.5,-18.2,5.26,18.1,0.0184
CN(CC(=O)Nc1ccc(Br)cn1)C(=O)Cc1ccc(O)cc1,-6.43,-18.7,0.45,2.61,-0.887,8.4,0.283,3.68,-82,-5.7
